PubChem BioAssay AID1159580 (chemical genetic matrix, 2015)
Where “and” joins values, the source holds several entries; their conditions need not be identical. Equal values may be shown once. In all, about 5,500 compounds went through this assay and about 2,000 (36%) were called active. Inconclusive results (about 18%) are left out. Cut-off read from the data, not from the text of the source: active = normalized growth mostly below about 0.91 (no sharp cut-off); inconclusive = no clear call, values can overlap the other calls; inactive = mostly above about 0.92. Some of the results follow.

Test: chemical genetic growth profiling, strain panel (AID 1159580);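 note: tested at 20 µM; growth read once vehicle control cultures reached saturation at 30 °C; 1 = growth at the plate median or of vehicle wells; lower values mean less growth of the strain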
Settings: S. cerevisiae deletion strains, growth OD

Measured: normalized growth

C[C@H](COc1ccccc1)N[C@H](C)[C@H](O)c1ccc(O)cc1
inactive: locus YAL021C, strain ccr4, active compounds read low 0.964 | locus YAL026C, strain drs2, active compounds read low 0.974 | locus YAL030W, strain snc1, active compounds read low 0.999 | locus YBL061C, strain skt5, active compounds read low 1.01 | locus YBR009C, strain hhf1, active compounds read low 1 | locus YBR021W, strain FUR4, active compounds read low 0.986 | locus YBR023C, strain chs3, active compounds read low 0.981 | locus YBR171W, strain sec66, active compounds read low 0.997 | locus YBR229C, strain ROT2, active compounds read low 0.995 | locus YBR231C, strain swc5, active compounds read low 0.988 | locus YBR279W, strain paf1, active compounds read low 0.982 | locus YCL011C, strain gbp2, active compounds read low 1 | locus YCL016C, strain dcc1, active compounds read low 0.979 | locus YCL029C, strain bik1, active compounds read low 0.996 | locus YCL061C, strain MRC1, active compounds read low 0.986 | locus YCL069W, strain vba3, active compounds read low 0.997 | locus YCR088W, strain abp1, active compounds read low 0.998 | locus YDL005C, strain med2, active compounds read low 0.999 | locus YDL035C, strain GPR1, active compounds read low 1.03 | locus YDL040C, strain nat1, active compounds read low 0.994 | locus YDL074C, strain BRE1, active compounds read low 1.03 | locus YDL101C, strain DUN1, active compounds read low 1 | locus YDL185W, strain tfp1, active compounds read low 0.992 | locus YDL192W, strain arf1, active compounds read low 0.998 | locus YDR001C, strain nth1, active compounds read low 0.992 | locus YDR069C, strain doa4, active compounds read low 0.998 | locus YDR101C, strain arx1, active compounds read low 1.01 | locus YDR137W, strain rgp1, active compounds read low 0.963 | locus YDR150W, strain NUM1, active compounds read low 1 | locus YDR159W, strain sac3, active compounds read low 0.99 | locus YDR162C, strain NBP2, active compounds read low 1 | locus YDR195W, strain ref2 0.993 | locus YDR297W, strain sur2, active compounds read low 0.99 | locus YDR318W, strain mcm21, active compounds read low 0.994 | locus YDR334W, strain swr1, active compounds read low 0.996 | locus YDR335W, strain msn5, active compounds read low 1 | locus YDR388W, active compounds read low 0.997 | locus YDR392W, strain spt3, active compounds read low 0.952 | locus YDR502C, strain sam2, active compounds read low 1.01 | locus YEL003W, strain gim4, active compounds read low 1 | locus YEL037C, strain rad23, active compounds read low 0.997 | locus YEL061C, strain CIN8 (second series), active compounds read low 0.996 | locus YEL061C, strain CIN8, active compounds read low 1 | locus YER015W, strain faa2, active compounds read low 1 | locus YER016W, strain bim1, active compounds read low 1.01 | locus YER110C, active compounds read low 0.975 | locus YER111C, strain swi4, active compounds read low 0.988 | locus YER155C, strain BEM2 (second series), active compounds read low 0.983 | locus YER155C, strain BEM2, active compounds read low 0.986 | locus YER167W, strain BCK2, active compounds read low 0.985 | locus YFR010W, strain ubp6, active compounds read low 0.996 | locus YGL078C, strain dbp3, active compounds read low 0.98 | locus YGL086W, strain mad1, active compounds read low 1.01 | locus YGL167C, strain pmr1, active compounds read low 1 | locus YGL173C, strain kem1, active compounds read low 1 | locus YGL227W, strain vid30, active compounds read low 0.986 | locus YGL240W, strain doc1, active compounds read low 0.988 | locus YGL248W, strain PDE1, active compounds read low 0.993 | locus YGL253W, strain hxk2, active compounds read low 1.01 | locus YGR078C, strain PAC10, active compounds read low 1.01 | locus YGR135W, strain pre9, active compounds read low 0.942 | locus YGR252W, strain gcn5, active compounds read low 0.988 | locus YHR013C, strain ard1, active compounds read low 0.969 | locus YHR027C, strain rpn1, active compounds read low 0.997 | locus YHR030C, strain SLT2, active compounds read low 0.993 and 1 | locus YHR079C, strain IRE1 (second series), active compounds read low 0.991 | locus YHR079C, strain IRE1, active compounds read low 0.985 | locus YHR094C, strain hxt1, active compounds read low 0.974 | locus YHR129C, strain ARP1, active compounds read low 0.992 | locus YHR142W, strain chs7, active compounds read low 1 | locus YHR200W, strain rpn10, active compounds read low 0.992 | locus YIL066C, strain RNR3, active compounds read low 0.987 | locus YIL073C, strain SPO22, active compounds read low 0.977 | locus YIL125W, strain kgd1, active compounds read low 1 | locus YIR030C, strain dcg1, active compounds read low 0.993 | locus YJL092W, strain hpr5, active compounds read low 0.992 | locus YJL095W, strain BCK1 (second series), active compounds read low 0.998 | locus YJL095W, strain BCK1, active compounds read low 0.965 and 1 | locus YJL115W, strain asf1, active compounds read low 0.996 | locus YJL129C, strain trk1, active compounds read low 0.993 | locus YJL134W, strain LCB3, active compounds read low 0.991 | locus YJL154C, strain vps35, active compounds read low 0.998 | locus YJL164C, strain tpk1, active compounds read low 0.996 | locus YJL166W, strain qcr8, active compounds read low 0.989 | locus YJL168C, strain set2, active compounds read low 0.99 | locus YJL187C, strain SWE1 (second series), active compounds read low 0.985 | locus YJL187C, strain SWE1, active compounds read low 1.01
